V-ATPase pH = regulators of yeast V-ATPase proton pumping, primary screen, pHLuorin cytosolic pH fluorescence; response, % at 10 µM; 0.37% of 350,000 active; AID 504577, 2011; S. cerevisiae; in the data active = response mostly above about 7.3%, no sharp cut-off; inactive = mostly below about 5.4%; note: actives read high
TIM10 inh = growth inhibitors of isogenic TIM10 control yeast, primary screen, counter-screen for tim10-1 yeast inhibitor project, luminescence, uHTS; 1.4% of 330,000 active; S. cerevisiae TIM10 strain growth, BacTiter-Glo luminescence, 24 h; inhibition, % at 10 µM;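 active = inhibition of 40% or more at the single tested concentration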;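 note: wild-type TIM10 isogenic control strain grown at permissive 25 °C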
SKKanGAS inh = S. pyogenes SKKanGAS growth inhibitors in kanamycin, primary screen, streptokinase expression inhibitor project, SKKanGAS strain, BacTiter-Glo luminescence; 6 h; inhibition, % at 7.5 µM; 1.3% of 300,000 active; AID 1662, 2009;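 active = mean replicate score, as percent of positive control median, at least 50; inconclusive = mean below 50 but one replicate at or above 50; inactive = mean and every replicate below 50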;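 note: strain carries kanamycin resistance gene driven by streptokinase promoter and grows in 40 µg/ml kanamycin; loss of luminescence reflects streptokinase promoter inhibition or plain growth inhibition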
tim23-1 inh = growth inhibitors of tim23-1 mutant yeast, primary screen, luminescence, uHTS; S. cerevisiae tim23-1 growth, BacTiter-Glo luminescence, 24 h; inhibition, % at 20 µM; 1.3% of 330,000 active;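 active = growth inhibition of the mutant yeast at or above 50%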;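 note: temperature-sensitive mutant grown at 25 °C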
tim10-1 inh = growth inhibitors of tim10-1 mutant yeast, primary screen, luminescence, uHTS; S. cerevisiae tim10-1 ts strain growth, BacTiter-Glo, 24 h; inhibition, % at 20 µM; 2.2% of 330,000 active;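 active = inhibition of at least 40%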;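 note: mutant grown at 25 °C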
PfHsp90 set2 = growth inhibition of PfHsp90-expressing yeast, primary screen, antimalarial PfHsp90 inhibitor project, S. cerevisiae, BacTiter-Glo luminescence, single point, set 2; BacTiter-Glo ATP, 48 h; yeast lacking PDR1 and PDR3 efflux regulators; 0.32% of 310,000 active; inhibition, % at 9.4 µM; AID 504621, 2011;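 active = every replicate shows inhibition above about 80%, whatever the replicate mean, limit read from the data; inconclusive = mean inhibition reaches the set limit but some replicate falls short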
tim10-1 conf = growth inhibitors of tim10-1 mutant yeast, confirmation, single concentration, luminescence, S. cerevisiae; inhibition, % at 20 µM; shares compounds with tim10-1 inh; 56% of 7,400 active; AID 463213, 2010; S. cerevisiae tim10-1 ts strain growth, BacTiter-Glo, 24 h;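 active = inhibition of yeast growth at or above a set limit in either of two repeat tests at 20 µM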;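 note: tim10-1 mutant grown at permissive 25 °C to find synthetic lethal compounds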
tim10 confirm = growth inhibitors of wild-type TIM10 yeast, confirmation, counter-screen for tim10-1 synthetic lethality project, single concentration, luminescence, S. cerevisiae; shares compounds with TIM10 inh; S. cerevisiae tim10 strain growth, BacTiter-Glo luminescence, 24 h; inhibition, % at 10 µM; 63% of 4,600 active; AID 463215, 2010;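 active = inhibition of yeast growth at or above a set limit in either of two replicates at 10 µM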; note: this counterscreen used the strain with wild-type TIM10
tim23-1 conf = tim23-1 mutant yeast growth inhibitors, confirmation, luminescence, single concentration | shares compounds with tim23-1 inh | S. cerevisiae tim23-1 growth, BacTiter-Glo luminescence, 24 h | inhibition, % at 20 µM | 83% of 4,400 active;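 active = inhibition above about 39% in either of two replicate wells at 20 µM, limit read from the data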;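 note: temperature-sensitive tim23-1 mutant grown at 25 °C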
Of the large screens only hits and unclear results are named; the others gave an inactive call (follow-up assays come after a bar, where shown). The list is not random: actives were taken first. Their share in the collection is about 4.6%.

CN1/C(=C\C=C\C2=[N+](C)c3ccc4ccccc4c3C2(C)C)C(C)(C)c2ccccc21	TIM10 inh 74, tim23-1 inh 85, tim10-1 inh 77 (no result: V-ATPase pH, SKKanGAS inh, PfHsp90 set2) | tim10-1 conf 56 | tim10 confirm 80 | tim23-1 conf 79
CN1CC(C#N)C2(O)c3ccccc3CCC2C1 (stereo unspecified)	none
Oc1c(Br)c(Br)c(Br)c(Br)c1Br	TIM10 inh 49, tim23-1 inh 66, tim10-1 inh 52 (no result: SKKanGAS inh) | tim10-1 conf 65 | tim10 confirm 44 | tim23-1 conf 58
COC(=O)C1=C(c2cc3ccccc3s2)C[C@@H]2CC[C@H]1N2C(=O)NC1CCCCC1	none
Cc1nc2c(=O)n(C)c(=O)nc-2n(C)n1	SKKanGAS inh 78, tim23-1 inh 54, tim10-1 inh 42 | tim10-1 conf inactive | tim23-1 conf 63
Cc1ccccc1[N+](=O)[O-]	none (no result: SKKanGAS inh)
CNc1ccc2oc(C[C@H]3O[C@@]4(CC[C@H]3C)O[C@H]([C@H](C)C(=O)c3ccc[nH]3)[C@H](C)C[C@H]4C)nc2c1C(=O)O	SKKanGAS inh 107, tim23-1 inh 54, tim10-1 inh 56, PfHsp90 set2 111 | tim10-1 conf inactive | tim23-1 conf inactive
O=C1c2ccccc2C(=O)N1Cc1nc2ccccc2c(=O)n1-c1cccnc1	none
O=[N+]([O-])c1ccc(OP(=O)(O)Oc2ccc([N+](=O)[O-])cc2)cc1	none (no result: TIM10 inh, SKKanGAS inh, tim23-1 inh, tim10-1 inh)
Cc1cc([N+](=O)[O-])c2ccccc2[n+]1[O-]	TIM10 inh 87, tim23-1 inh 79, tim10-1 inh 68, PfHsp90 set2 108 | tim10-1 conf 61 | tim10 confirm 87 | tim23-1 conf 64
COc1ccccc1OP(=O)(Nc1ccc(Br)cc1)Oc1ccccc1OC	none
Cc1ccc2cc(C=C(C#N)C#N)c(Cl)nc2c1	TIM10 inh 46, tim23-1 inh 80, tim10-1 inh 48 | tim10-1 conf 31 | tim10 confirm inactive | tim23-1 conf 76
N#CC12CNCC1CN=N2 (stereo unspecified)	none (no result: TIM10 inh, tim23-1 inh, tim10-1 inh)
O=C1c2ccccc2C(=O)N1Cc1nc2ccccc2c(=O)n1-c1ccc(Br)cn1	TIM10 inh 57, tim23-1 inh 69, tim10-1 inh 59 | tim10-1 conf 55 | tim10 confirm 59 | tim23-1 conf 58
CCCCNC(=O)c1c(N)n(CCCOC)c2nc3ccccc3nc12	none (no result: PfHsp90 set2)
O=C1/C(=C\c2ccc(Cl)c(Cl)c2)N2CCC1CC2	tim23-1 inh 52, tim10-1 inh 42 | tim10-1 conf inactive | tim23-1 conf inactive
Cc1ccc(-c2cc(-c3ccc(C)cc3)[n+](-c3ccc(C(=O)O)cc3)c(-c3ccc(C)cc3)c2)cc1	none
C=C1C(=O)O[C@H]2C[C@@H](C)[C@@H]3C=CC(=O)[C@@]3(C)C[C@H]12	TIM10 inh 46, tim10-1 inh 48 (no result: V-ATPase pH, PfHsp90 set2) | tim10-1 conf 47 | tim10 confirm 51
Clc1ccc(C(c2ccc(Cl)cc2)n2cc[n+](CC(OCc3ccc(Cl)cc3Cl)c3ccc(Cl)cc3Cl)c2)cc1 (stereo unspecified)	TIM10 inh 85, tim23-1 inh 88, tim10-1 inh 93, PfHsp90 set2 107 (no result: SKKanGAS inh) | tim10-1 conf 90 | tim10 confirm inactive | tim23-1 conf 77
C[C@@H]1CN([C@H](C)CO)C(=O)c2c(c3ccccc3n2C)-c2ccccc2CO[C@H]1CN(C)Cc1ccc2c(c1)OCCN2C	none (no result: TIM10 inh, SKKanGAS inh, tim23-1 inh, tim10-1 inh, PfHsp90 set2)
O=C1NC(=O)C(=Cc2ccc(-c3ccc(Cl)cc3)o2)C(=O)N1	tim23-1 inh 54, tim10-1 inh 45 | tim10-1 conf inactive | tim23-1 conf 55
Cc1ccc(C[n+]2c(-c3ccc(C)cc3)cc(-c3ccc(C)cc3)cc2-c2ccc(C)cc2)cc1	TIM10 inh 58, SKKanGAS inh 106, tim23-1 inh 56, tim10-1 inh 50, PfHsp90 set2 inconclusive | tim10-1 conf 43 | tim10 confirm 50 | tim23-1 conf 60
CCn1nc(-c2ccccc2)nc2c(=O)n(C)c(=O)nc1-2	TIM10 inh 96, SKKanGAS inh 95, tim23-1 inh 85, tim10-1 inh 80, PfHsp90 set2 107 | tim10-1 conf 83 | tim10 confirm 97 | tim23-1 conf 83
Cc1ccnc(NS(=O)(=O)c2ccc(N=Cc3c(O)n(C)c(=O)n(C)c3=O)cc2)n1	none
CC(C)=CCc1c(O)cc2c(c1O)C(=O)CC(c1ccc(O)cc1)O2 (stereo unspecified)	TIM10 inh 46, SKKanGAS inh 50, tim23-1 inh 60, tim10-1 inh 54 | tim10-1 conf 35 | tim10 confirm 57 | tim23-1 conf 59
CN1CC(C(=O)c2cccc(C(F)(F)F)c2)C(c2ccc(Cl)cc2)C1 (stereo unspecified)	tim10-1 inh 41 | tim10-1 conf inactive
CNC(=S)N1CCN(CCN=Cc2c(O)n(-c3ccc(C)cc3)c(=S)[nH]c2=O)CC1	none
CC(=O)OC1CCC2(C)C(CCC3C4CC(N5CC5)C(C(C)=O)C4(C)CC(=O)C32)C1 (stereo unspecified)	none (no result: TIM10 inh, SKKanGAS inh, tim23-1 inh, tim10-1 inh)
Oc1ccccc1-[n+]1c(-c2ccccc2)cc(-c2ccccc2)cc1-c1ccccc1	none
CN1C(=O)N(C)C(=O)C(NS(=O)(=O)c2ccc(N)cc2)(c2ccccc2)C1=O	none (no result: TIM10 inh, SKKanGAS inh, tim23-1 inh, tim10-1 inh)
CC(=NCCCn1ccnc1)c1c(O)n(C2CCCCC2)c(=O)[nH]c1=O	none
CCOC(=O)C(O)(c1ccc(NC(=O)c2ccc(Cl)c(Cl)c2)cc1)C(F)(F)F (stereo unspecified)	tim23-1 inh 57, tim10-1 inh 43 | tim10-1 conf 34 | tim23-1 conf 50
O=C1C(=O)c2ccccc2-c2ccccc21	TIM10 inh 92, SKKanGAS inh 86, tim23-1 inh 77, tim10-1 inh 85, PfHsp90 set2 inconclusive | tim10-1 conf 85 | tim10 confirm 98 | tim23-1 conf 77
O=C1C(Cc2cnc[nH]2)NC(=S)N1c1ccccc1 (stereo unspecified)	none
Nc1c(C(=O)NCC2CCCO2)c2nc3ccccc3nc2n1Cc1ccco1 (stereo unspecified)	none

Bioassay records as filed in PubChem.
